Test results: PubChem BioAssay AID504332 (National Center for Advancing Translational Sciences (NCATS), 2011)
About 31,000 (8.9%) of roughly 350,000 compounds were called active. A call without a number means that no potency is given here. Inconclusive results (about 15%) are left out. The sample holds actives, similar compounds and a random draw of the others, so the mix is not that of the screen. Calls follow the shape of the dose curve; as a rule, active = well fitted inhibition curve with a large enough effect; inconclusive = small, poorly fitted or top-dose-only effect; inactive = no such curve, though single readings can be large or run the other way. The source holds several records for some structures; these can differ, active in one and inactive in another.

target: Histone-lysine N-methyltransferase EHMT2 (Homo sapiens) (UniProt Q96KQ7); test: qHTS Assay for Inhibitors of Histone Lysine Methyltransferase G9a; conditions: G9a H3K9 monomethylation, AlphaScreen, 2 h; series mostly up to 59 µM; also: nearly all actives have a fitted effect of over 75% in size
Procedure, shortened: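 G9a (20 nM) preincubated 15 min RT with compounds, then 500 nM biotinylated H3K9 peptide and 20 uM SAM added; 2 h RT reaction. Monomethyl-H3K9 product detected by AlphaScreen with anti-H3K9me1 antibody, streptavidin donor and anti-rabbit IgG acceptor beads.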
Potency is read from the fitted curve at half-maximal effect.

Sequence of Histone-lysine N-methyltransferase EHMT2 (Homo sapiens) (Q96KQ7 913-1193 limits assumed): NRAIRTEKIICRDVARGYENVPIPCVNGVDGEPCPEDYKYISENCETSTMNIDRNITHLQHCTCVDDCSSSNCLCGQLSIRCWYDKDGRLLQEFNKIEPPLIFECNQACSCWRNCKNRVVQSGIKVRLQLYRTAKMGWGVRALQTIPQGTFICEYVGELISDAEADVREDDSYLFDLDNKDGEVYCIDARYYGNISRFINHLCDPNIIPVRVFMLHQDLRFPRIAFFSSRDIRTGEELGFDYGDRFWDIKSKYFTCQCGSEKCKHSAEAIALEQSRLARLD

Row | SMILES | Potency | activity, negative = inhibition
1 | O=C(Nc1ccc(OC(F)(F)F)cc1)C1CCCN(S(=O)(=O)c2ccc(Br)s2)C1 (configuration not stated) | inactive | 
2 | COc1ccc(C2c3c(oc4ccccc4c3=O)C(=O)N2Cc2ccc3c(c2)OCO3)cc1 (configuration not stated) | inactive | 
3 | CCCOc1ccc(C(=O)NCCc2ccccc2)cc1 | inactive | 
4 | O=C(CSc1ncccn1)NCCc1ccccc1 | inactive | 
5 | CCc1nn(CCCC(=O)Nc2ccc(C)cc2C)c(=O)c2cc3occc3n12 | inactive | 
6 | COc1cccc(/C=N\NC(=O)C2=NNC(=O)C2C)c1O (configuration not stated) | inactive | 
7 | O=C(Cc1ccc(-n2c(=O)[nH]c3ccccc3c2=O)cc1)N1CCN(c2cccc(Cl)c2)CC1 |  | -10.6% [at 12.7 µM] (inactive)
8 | CCCCN(CC(=O)Nc1cccc(S(=O)(=O)N2CCCC2)c1)Cc1nc2ccccc2c(=O)[nH]1 | 7.94 µM (active) | 
9 | CC(C)N(Cc1nnc(-c2ccccc2Br)o1)C(=O)c1cc(Cl)nc2ccccc12 |  | -53.3% [at 12.7 µM] (inactive)
10 | O=C(CN1CCc2ccccc21)NC(c1ccccc1)c1ccccc1 | 39.8 µM (active) | 
11 | COc1ccc(CN2CCC(n3nccc3NC(=O)CCCc3ccccc3)CC2)cc1C | inactive | 
12 | CCn1nc(C(=O)OCC(=O)N2c3ccccc3CC2C)c2ccccc2c1=O (configuration not stated) |  | -3.26% [at 102 µM] (inactive)
13 | O=C(c1ccccc1F)N1CCC(c2nc3c(nnn3Cc3cccc(F)c3)c(=O)[nH]2)CC1 | 1 µM (active) | 
14 | CCCCn1c(SCC(=O)NCCc2ccc(OC)c(OC)c2)nc2c1c(=O)n(C)c(=O)n2C | inactive | 
15 | Cc1nc2ccn(Cc3cccs3)c(=O)c2cc1C(=O)NCc1ccc(Cl)cc1 | inactive | 
16 | COc1ccc(C2NC(=O)N(C)C3=C2C(=O)N(c2ccc(C(=O)O)cc2)C3)cc1 (configuration not stated) | inactive | 
17 | Cn1cnc([N+](=O)[O-])c1Nc1ccccc1O | 25.1 µM (active) | 
18 | COc1ccc(Cl)cc1NC(=O)CSc1nc(-c2cccs2)cc(C(F)(F)F)n1 | inactive | 
19 | CCOC(=O)C1=C(C)NC(SC)=NC1c1ccccc1 (configuration not stated) | 2 µM (active) | 

Row | SMILES | Potency | activity, negative = inhibition
20 | O=C(CSc1ncc(-c2ccccc2)[nH]1)Nc1ccc(F)cc1F | inactive | 
21 | CSc1ncc(C(=O)NCc2ccccc2Cl)c(C(F)(F)F)n1 | inactive | 
22 | CSC(=S)N/N=C/c1c[nH]c2ccccc12 | inactive | 
23 | CN(C)c1ccc(N/C=C/C(=O)C(F)(F)F)cc1 | 7.08 µM (active) | 
24 | Cc1ccc(S(=O)(=O)N2CCN(C(=O)Cc3sc(C)nc3-c3ccc(F)cc3)CC2)c(C)c1 | inactive | 
25 | O=C(Nc1ccccc1C(=O)N1CCCCC1)c1ccco1 | inactive | 
26 | CCOC(=O)C1(Cc2ccccc2C)CCCN(C(=O)CN2C(=O)CSC2=O)C1 (configuration not stated) | inactive | 
27 | CCCCn1c(N)c(N(CCC(C)C)C(=O)COC(=O)c2ccc(CC)cc2)c(=O)[nH]c1=O | inactive | 
28 | O=C(CCS(=O)(=O)c1cc(Br)cc2c1N(C(=O)C1CC1)CC2)Nc1ccc(Br)cc1F | inactive | 
29 | CS(=O)(=O)Nc1ccccc1C(=O)OCC(=O)NC1CC1 |  | 15.6% [at 12.7 µM] (inactive)
30 | Cc1cccc(OCCSc2nc3ccccc3n2CC(=O)N2CCCCC2)c1C | 12.6 µM (active) | 
31 | CCc1nc2ccc(C(=O)N3CCN(c4cc(Cl)ccc4C)CC3)cc2nc1CC | inactive | 
32 | CCCC(=O)N1CCN(c2nc3c(OC)ccc(C)c3s2)CC1 | inactive | 
33 | COc1cc(NC(=O)COC(=O)CSc2ccc3ccccc3c2)c(C)cc1[N+](=O)[O-] | inactive | 
34 | CN(CC(=O)Nc1cccc(F)c1)C(=O)C1CSC2(C)CCC(=O)N12 (configuration not stated) | inactive | 
35 | CCOc1ccc(CCNC(=O)c2ccc3c(c2)sc2nc(-c4ccc(F)cc4)cn23)cc1OCC | inactive | 
36 | O=C1Cc2cc(S(=O)(=O)Nc3ccc(OC(F)(F)F)cc3)cc3c2N1CCC3 | inactive | 
37 | Cc1cccc(C)c1NC(=O)C1(C)c2cccc[n+]2CC(=O)N1Cc1cccs1 (configuration not stated) | 14.1 µM (active) | 
38 | Cc1ccc(/C=C/C(=O)OCC(=O)Nc2cccnc2Cl)cc1 |  | 5.18% [at 12.7 µM] (inactive)

Row | SMILES | Potency | activity, negative = inhibition
39 | COc1ccccc1NC(=O)CSC1=Nc2ccccc2C2=NC(CC(=O)NCc3cccs3)C(=O)N12 (configuration not stated) | inactive | 
40 | O=C(CCN1C(=O)/C(=C/c2cccs2)SC1=S)NNC(=O)c1cccc(O)c1 | inactive | 
41 | COCCCN(C(=O)CSCc1ccc(C)cc1)c1c(N)n(Cc2ccccc2)c(=O)[nH]c1=O | inactive | 
42 | CSc1ncccc1C(=O)Nc1ccc(C)cn1 |  | 36.7% [at 102 µM] (inactive)
43 | Cc1cccc(NC(=O)C2CCCN2S(=O)(=O)c2cccc3nsnc23)c1C (configuration not stated) | inactive | 
44 | Cc1ccc(Cl)cc1N1CCN(C(=O)C2CCC(CNS(=O)(=O)c3cccs3)CC2)CC1 (configuration not stated) | inactive | 
45 | COc1ccc(CCN(C)C(=O)C2CCCN(Cc3ccc(OC)c(OC)c3)C2)cc1OC (configuration not stated) | 5.01 µM (active) | -16.1% [at 0.501 µM] (inactive)
46 | Cc1cc(C)cc(OCC(=O)Nc2c(C(=O)c3ccccc3)oc3ccccc23)c1 | inactive | 
47 | Cc1ccc(C)c(N2CCN(C(=O)Cn3nc(C)c4sc5ccccc5c4c3=O)CC2)c1 | 12.6 µM (active) | 
48 | COC(=O)c1ccc(OCC(=O)NC(C)(C)C)cc1 | inactive | 
49 | CCC(=O)c1ccc(OCC(O)CN2CC(C)OC(C)C2)cc1 (configuration not stated) | 14.1 µM (active) | 
50 | CN(C(=O)COc1ncnc2c1cnn2-c1ccccc1)C1CCCCC1 |  | 25.1% [at 0.0925 µM] (inactive)
51 | Cc1ccc2nc(/C(C#N)=C/c3ccccc3F)[nH]c2c1 | inactive | 
52 | Cc1cc(=O)oc2c(C)c(OC(C)C(=O)NC3CCN(Cc4ccccc4)CC3)ccc12 (configuration not stated) | inactive | 
53 | CCc1ccc(-c2nc(SCC(=O)NC3CCCC3)n[nH]2)cc1 | inactive | 
54 | O=C(CN1CCN(S(=O)(=O)c2ccc(F)cc2)CC1)Nc1ccccc1F | inactive | 
55 | CCC(=O)c1ccc(OC(=O)/C=C/c2cc(OC)c(OC)c(OC)c2)cc1 |  | 10.6% [at 102 µM] (inactive)
56 | COc1ccc(C(=O)CCc2ccccc2O)c(OC)c1 | inactive | 
